BoNT A protease = BoNT/A light chain protease inhibitors, primary screen, biochemical, flow cytometry, MLPCN library; Botulinum neurotoxin type A light chain protease (Clostridium botulinum A str. ATCC 3502); multiplex microsphere protease substrate cleavage; inhibition, % at 10 µM; hit rate 0.17% among 360,000; AID 588499, 2011
GDH-TPI inh = GDH-TPI coupling enzyme inhibitors, primary screen, artefact control for M. tuberculosis FBA inhibitor project, biochemical, absorbance, full deck; GDH-TPI coupled enzyme counterscreen, NADH absorbance; inhibition, % at 4.8 µM; hit rate 1.2% among 360,000; in the data active = inhibition above about 30%
Autofluor counter = counter-screen for toxin protease inhibitors: compound fluorescence. compound autofluorescence counterscreen, microsphere flow cytometry; hits give high values. fluorescence intensity (test concentration not listed). hit rate 3.1% among 360,000. AID 624483; in the data active = fluorescence intensity above about 16000; inconclusive = no clear call, values can overlap the other calls
BoNT F protease = BoNT/F light chain protease inhibitors, primary screen, biochemical, flow cytometry, MLPCN library; Multiplex microsphere protease cleavage assay; AID 588497, 2011; inhibition, % at 10 µM; hit rate 0.22% among 360,000; Botulinum neurotoxin type F light chain protease (Clostridium botulinum); in the data active = inhibition above about 35%, passing the limit was not always enough; inconclusive = no clear call, values can overlap the other calls
FBA Mtb inh = Mtb FBA enzyme inhibitors, primary screen, biochemical, fluorescence, strain H37Rv; hit rate 2.3% among 360,000; inhibition, % at 1 µM; AID 588726, 2011; purified M. tuberculosis FBA, fluorescence read-out; Fructose-bisphosphate aldolase (Mycobacterium tuberculosis (strain ATCC 25618 / H37Rv)), …; in the data active = inhibition above about 27%
Target sequence (P9WQA3 whole entry, looked up): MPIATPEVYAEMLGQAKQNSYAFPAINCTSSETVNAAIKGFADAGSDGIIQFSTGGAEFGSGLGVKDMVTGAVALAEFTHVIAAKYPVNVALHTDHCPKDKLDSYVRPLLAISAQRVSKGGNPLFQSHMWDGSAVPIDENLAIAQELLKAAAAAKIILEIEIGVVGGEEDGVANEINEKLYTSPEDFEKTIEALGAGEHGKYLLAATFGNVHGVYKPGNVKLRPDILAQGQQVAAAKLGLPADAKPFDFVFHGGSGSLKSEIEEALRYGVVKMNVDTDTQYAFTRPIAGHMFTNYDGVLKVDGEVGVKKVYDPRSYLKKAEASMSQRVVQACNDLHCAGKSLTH
Anthrax LF prot = Bacillus anthracis LF protease inhibitors, primary screen, biochemical, multiplex microsphere, MLPCN library; multiplex microsphere protease cleavage assay; inhibition, % at 10 µM; Lethal factor (Bacillus anthracis), P15917; AID 588501, 2011; hit rate 0.12% among 360,000
Large screens that a line does not name were inactive. Shown are actives, neighbours in structure and some others; about 6.7% of the full set was active somewhere. Rule as the data show it, unless noted: active = inhibition above about 30%; inconclusive = no clear call, values can overlap the other calls; inactive = below that.

Cc1ccc2[nH]c(=O)c(C(c3nnnn3C(C)(C)C)N3CCN(C(=O)c4ccco4)CC3)cc2c1 (stereo not drawn)	none
CC(C)CCOC(=O)c1c(N)n(CC2CCCO2)c2nc3ccccc3nc12 (stereo not drawn)	FBA Mtb inh 149
N=C1c2ccccc2CN1c1ccc(S(=O)(=O)N2CCCCC2)cc1	none
O=C(Nc1ccc([N+](=O)[O-])cc1)Nc1ccc(Cl)cc1F	none
C[C@H](CO)N1C[C@H](C)[C@@H](CN(C)C(=O)NC2CCCCC2)Oc2c(NC(=O)c3ccncc3)cccc2C1=O	none
COC(=O)c1ccc(COc2ccc3ccc(=O)oc3c2)o1	none
CC(C)=CCC/C(C)=C/COc1ccc2ccc(=O)oc2c1	none
Clc1ccc(-c2cccc3nccn23)c(Cl)c1	none
Cc1ccccc1-c1nc(NCC2CC2)nc2ccsc12	none
Cc1ccc(NC(=O)c2c(C(F)(F)F)nn(C)c2Cl)cc1C	BoNT A protease inconclusive, Autofluor counter 19260
COC(=O)[C@@H]1C[C@]2(Br)c3ccccc3N(S(=O)(=O)c3ccccc3)[C@@H]2N1C(=O)OC	none
CCc1nnc(NC(=O)CN2CC(C)OC(C)C2)s1 (stereo not drawn)	BoNT F protease 34
CC(=O)COc1c(-c2ccco2)oc2ccccc2c1=O	GDH-TPI inh 32.3
CC(C)(C)NC(=O)c1ccc2c(c1)N(CC(=O)N1CCN(c3ccc(F)cc3)CC1)C(=O)C(C)(C)O2	Autofluor counter 16213
O=C(CCN1C(=O)c2ccccc2C1=O)NCc1ccc(F)cc1	Autofluor counter inconclusive
Cc1ccc(-n2ccc(=O)c(C(=O)Nc3ccc(S(=O)(=O)Nc4nccc(C)n4)cc3)n2)cc1	GDH-TPI inh 35
Cc1ccccc1NS(=O)(=O)c1ccc(C(=O)N2CCCCCC2)cc1	none
O=C(COC(=O)c1cc(NS(=O)(=O)c2cccs2)ccc1O)Nc1cc(Cl)ccc1Cl	none
Cc1c(NS(C)(=O)=O)c(=O)n(-c2ccccc2)n1C	none
O=C(c1cc2c(s1)CCCC2)N1CCC2(CC1)OCCO2	BoNT A protease inconclusive, Autofluor counter 23757
COc1ccc(/C=N\NC(=S)SCN2C(=O)C3CCC(C)(C2=O)C3(C)C)cc1 (stereo not drawn)	GDH-TPI inh 46
CC1CCc2sc(C(=O)Nc3ccc(C(N)=O)cc3)cc2C1 (stereo not drawn)	none
C=CCc1ccccc1OCC(O)CN1CCOCC1 (stereo not drawn)	none
O=c1cc(O)c2sc(Nc3cccc(C(F)(F)F)c3)nc2[nH]1	none
O=C(COc1ccccc1Br)c1ccc2c(c1)OCO2	none
COC(=O)COc1ccc2c(=O)c(-c3ccccc3)coc2c1	BoNT A protease inconclusive, BoNT F protease inconclusive, Anthrax LF prot inconclusive
COC(=O)c1oc2ccc(Br)cc2c1-n1cccc1	none
CNc1nc(Oc2ccccc2C(=O)OC)nc(SC)n1	Autofluor counter 21738
COc1cc2nc(SCC(=O)NCCc3ccccc3)n(Cc3ccco3)c(=O)c2cc1OC	none
O=C(c1cnc2ccccn2c1=O)N1CCCc2ccccc21	Autofluor counter 17332
COC(=O)c1cc(C(=O)OC)cc(N2C(=O)CC(NNC(=O)c3ccccc3Br)C2=O)c1 (stereo not drawn)	Autofluor counter 17445
CCC(=NCc1ccc2c(c1)OCO2)c1c(O)n(C)c(=O)n(C)c1=O	none
Cc1cccc(N=c2c([N+](=O)[O-])nn(-c3ccc(Cl)cc3)n2O)c1	none
Cc1cc(C)n2cc(CSc3nnc(N)s3)nc2n1	none
c1ccc(Cn2ccc(-c3cnc(-c4ccccc4)s3)n2)cc1	FBA Mtb inh 182
CCOCCc1nnc(NC(=O)CCc2ccccc2)s1	none
O=C(Nc1ccc2c(c1)OCO2)N1CCCC1	none
CC1CCC2(CC1)NC(=O)N(CC(=O)Nc1cccc(S(=O)(=O)N(C)c3ccccc3)c1)C2=O (stereo not drawn)	none
CC(=NCc1cccc(Cl)c1)c1nc(-c2ccco2)oc1O	GDH-TPI inh 33.6
CC(C)CCP(=O)(O)c1ccccc1	Autofluor counter 22957
Cc1cccc(C(=O)Oc2coc(CSc3nnc(NC(=O)C4CC4)s3)cc2=O)c1	BoNT A protease 54.8
COC(=O)c1[nH]c2cc(OC)ccc2c1NC(=O)CCN1CCN(c2ccccc2)CC1	Autofluor counter 23523
CCN(CC)c1nc2n(c(=O)n1)CCO2	none
Cc1cc(C)n2nc(CCc3ccccc3)nc2n1	Autofluor counter 23082
O=C(CN1C(=O)c2ccccc2C1=O)NCCOc1ccccc1	BoNT F protease inconclusive
CCOC(=O)c1sc(/N=C/N(C)C)nc1C	GDH-TPI inh 31
CC(C)NC(=O)OCc1c(COC(=O)NC(C)C)c([N+](=O)[O-])n2c1CCC2	none (no result: GDH-TPI inh)
COc1ccc2[nH]c(=O)c(C(c3nnnn3C3CCCC3)N(C)C3CCCCC3)cc2c1 (stereo not drawn)	BoNT A protease inconclusive, Autofluor counter 24246
CCOc1cccc2cc(-c3csc(NC(=O)CCC(=O)N4CCC(C)CC4)n3)c(=O)oc12	Autofluor counter 22950
CCOC(=O)/C(C#N)=C1\Nc2ccccc2N=C1N(CC(C)C)CC(C)C	BoNT A protease 38
CCCCC(=O)NC(c1ccco1)c1c(O)ccc2ccccc12 (stereo not drawn)	none
O=C(Nc1ccccc1)NC1(C(=O)NCc2ccco2)CCCCC1	Autofluor counter 17118
O=C(C1CC1)N1CCN=C1SCc1ccc(F)cc1	none
CCOc1ccccc1-n1ccn(CC(=O)Nc2ccc(Br)cc2F)c(=O)c1=O	none
CN(C1CCCCC1)S(=O)(=O)c1ccc2[nH]c(=O)oc2c1	none
CCCCC(=O)Nc1cccc(-c2cn3ccccc3n2)c1	FBA Mtb inh 33
CC(=O)Nc1ccc(/C=N/NC(=O)c2cc3cc(C)ccc3nc2C)cc1	GDH-TPI inh 38
CN(c1cccc(Cl)c1)S(=O)(=O)c1cccc(C(=O)NN2CCOCC2)c1	none
CC(C)=CCn1c2ccc(NC(=O)NCc3ccc(F)cc3)cc2c(=O)n1C	FBA Mtb inh 137.5
O=C(O)Cn1c2ccccc2c2nc3ccccc3nc21	GDH-TPI inh 31.6
C/C(=N/NC(=O)c1sc(NS(=O)(=O)c2ccccc2)nc1C)c1sc(N)nc1C	GDH-TPI inh 38
Cc1c(Nc2nc3ccccc3nc2N2CCN(c3ccccc3)CC2)c(=O)n(-c2ccccc2)n1C	none
